Measurements published in PubChem BioAssay AID629 (Emory University Molecular Libraries Screening Center, 2007).
Among all 86,000 compounds or so, about 1,400 (1.6%) were called active. The entries come from a sample that favours actives as a whole. Unmarked numbers belong to inactive results. Rule as the data show it: active = inhibition above about 50%; inactive = the rest.

Target: Estrogen receptor (Homo sapiens) (UniProt P03372)
Assay: ERα–SRC-1 coactivator interaction inhibitors, primary screen, biochemical, TR-FRET, ERα LBD, estradiol-bound (AID 629);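 also: 0% = receptor plus peptide control and 100% = peptide only without receptor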
Conditions: TR-FRET ER-alpha LBD / SRC-1 peptide, at 25.6 µM, hits give high values

Sequence of Estrogen receptor (Homo sapiens) (P03372 whole entry, looked up, the tested form may be a part): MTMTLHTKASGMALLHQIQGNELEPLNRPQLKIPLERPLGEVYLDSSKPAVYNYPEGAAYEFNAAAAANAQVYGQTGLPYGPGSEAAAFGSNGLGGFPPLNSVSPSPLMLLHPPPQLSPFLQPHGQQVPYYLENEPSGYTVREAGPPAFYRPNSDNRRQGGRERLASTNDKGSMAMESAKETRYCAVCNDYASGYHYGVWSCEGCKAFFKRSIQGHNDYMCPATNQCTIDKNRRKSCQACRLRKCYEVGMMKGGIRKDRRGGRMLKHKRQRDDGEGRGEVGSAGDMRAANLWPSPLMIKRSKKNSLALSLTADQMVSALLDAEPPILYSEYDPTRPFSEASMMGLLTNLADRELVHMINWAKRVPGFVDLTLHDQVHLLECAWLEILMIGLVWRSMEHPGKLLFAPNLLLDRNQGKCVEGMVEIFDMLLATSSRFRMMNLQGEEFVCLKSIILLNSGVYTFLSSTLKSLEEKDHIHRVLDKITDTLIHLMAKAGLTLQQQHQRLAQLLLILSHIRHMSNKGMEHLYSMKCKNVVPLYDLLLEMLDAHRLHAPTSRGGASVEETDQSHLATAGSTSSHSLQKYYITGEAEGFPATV

| Compound | inhibition |
| --- | --- |
| Cc1cc(C)nc(N2CCN(c3ncnc4c3oc3ccccc34)CC2)n1 | 16.1% |
| Cc1ccc(Cn2c(C)nc3c(c2=O)c2nc4ccccc4nc2n3Cc2ccco2)cc1 | 45.1% |
| Cc1cccc(NC(=O)CSc2nnc(-c3ccco3)o2)c1 | -9.42% |
| O=C(c1cn(-c2ccccc2)nc1-c1cccnc1)N1CCCCC1 | 93.3% [fluorescence artefact?] (active) |
| Cc1nnc(SC(C)C(=O)Nc2ccc(S(=O)(=O)NC3CCCCC3)cc2)s1 (centres undefined) | 21.6% |
| Cc1ccc2nc(SC(C)C(=O)NCc3ccco3)[nH]c2c1 (centres undefined) | 0.42% |
| CNc1nc(SC)nc(N(C#N)CC(=O)OC)n1 | -12.1% |
| COc1cccc(NC(=O)CN2CCN(c3nc(-c4cccc(OC)c4)cs3)CC2)c1 | -8.12% |
| Cc1cc(C)c2c(n1)nn1c(-n3ccnc3)cc(C)nc21 | 4.13% |
| O=C(Cc1ccccc1)n1nc(-c2ccccc2)nc1NCc1ccco1 | -2.71% |
| CCOC(=O)c1ccccc1NS(=O)(=O)c1ccc(OC)cc1 | -11.3% |
| COc1cc2c(cc1NC(=O)CN1CCN(S(=O)(=O)c3ccc(F)cc3)CC1)oc1ccccc12 | 14.2% |
| Clc1ccc(COn2c(-c3ccc(Cl)cc3Cl)nc3ncccc32)cc1 | 27.7% |
| COc1ccc(CN2CCn3ncc(C(=O)Nc4ccc(Cl)cc4Cl)c3C2=O)cc1 | 54.9% [fluorescence artefact?] (active) |
| Oc1c(CN2CCN(c3ccc(F)cc3)CC2)cc(Cl)c2cccnc12 | -0.01% |
| CCCNC(=O)CN(Cc1ccccc1F)S(=O)(=O)c1ccc(C)cc1 | 5.89% |
| CCN1CCN(C(c2cccnc2)c2cc(Cl)c3cccnc3c2O)CC1 (centres undefined) | 65.6% [fluorescence artefact?] (active) |

| Compound | inhibition |
| --- | --- |
| COc1ccccc1NC(=O)CN1CCN(S(=O)(=O)c2ccc(Br)cc2)CC1 | 39.3% |
| CCc1ccccc1NC1c2ccccc2C(=O)N1c1cccnc1 (centres undefined) | -8.02% |
| CCOC(=O)N1CCN(C(=O)CSc2ccc(Cl)cc2)CC1 | -2.04% |
| CCc1nnc(NC(=O)CCC(=O)NCc2ccccc2OC)s1 | -1.4% |
| COC(=O)c1cccc(N(C(=O)c2ccco2)C(C(=O)NC2CCCC2)c2ccco2)c1 (centres undefined) | -14.6% |
| COc1ccc2[nH]c(=O)c(-c3noc(-c4ccc(F)cc4)n3)cc2c1 | 72.5% [fluorescence artefact?] (active) |
| O=c1c2ccccc2nnn1CSc1nnnn1-c1ccccc1 | -0.34% |
| COC(=O)CSc1nc(C)c2ccc(OC)cc2n1 | -6.48% |
| CCOC(=O)N1CCN(C(=O)c2nn(-c3ccc(C)cc3)c(=O)c3c2c2ccccc2n3C)CC1 | 58.7% [fluorescence artefact?] (active) |
| Cc1cc(C)c2c(n1)nn1c(N3CCOCC3)cc(C)nc21 | 10.7% |
| O=C(c1cccnc1NCc1ccccc1)N1CCOCC1 | -6.49% |
| Cc1nn(C)cc1CNC(=O)Nc1ccc(Cl)cc1 | 5.21% |
| CNC(=O)c1c(NC(=O)c2ccc(S(=O)(=O)N3CCOCC3)cc2)sc2c1CCC2 | 94.5% [fluorescence artefact?] (active) |
| CCC(C)n1[nH]c(=O)cc1N (centres undefined) | 60.4% (active) |
| O=C(c1ccc2c(c1)OCO2)N1CCOCC1 | -17.2% |
| COCCn1c(SCc2nnc(-c3ccc(OC)c(OC)c3)o2)nc2sc3c(c2c1=O)CCC3 | -16.5% |
| Cc1nc(C)c(C(=O)Nc2ccc(C)c(F)c2)o1 | 13.3% |
